# Source: PubChem BioAssay (National Center for Advancing Translational Sciences (NCATS))
# Most compounds without a hit are left out; they make up all but 19% or so of the library.
# RORg inh = qHTS for inhibitors of ROR gamma transcriptional activity | Nuclear receptor ROR-gamma (Mus musculus), P51450 | Drosophila S2 Gal4-RORgamma UAS-luciferase reporter, 20 h | Potency, µM (titrated, usually from 53.6 µM), for the others: at the highest dose activity change, negative = inhibition, most hits filed as inhibitors | 5.4% of 310,000 active | AID 2551, 2010; further: nearly all actives have a fitted effect of over 60% in size
# Target sequence (P51450 whole entry, looked up, the tested form may be a part): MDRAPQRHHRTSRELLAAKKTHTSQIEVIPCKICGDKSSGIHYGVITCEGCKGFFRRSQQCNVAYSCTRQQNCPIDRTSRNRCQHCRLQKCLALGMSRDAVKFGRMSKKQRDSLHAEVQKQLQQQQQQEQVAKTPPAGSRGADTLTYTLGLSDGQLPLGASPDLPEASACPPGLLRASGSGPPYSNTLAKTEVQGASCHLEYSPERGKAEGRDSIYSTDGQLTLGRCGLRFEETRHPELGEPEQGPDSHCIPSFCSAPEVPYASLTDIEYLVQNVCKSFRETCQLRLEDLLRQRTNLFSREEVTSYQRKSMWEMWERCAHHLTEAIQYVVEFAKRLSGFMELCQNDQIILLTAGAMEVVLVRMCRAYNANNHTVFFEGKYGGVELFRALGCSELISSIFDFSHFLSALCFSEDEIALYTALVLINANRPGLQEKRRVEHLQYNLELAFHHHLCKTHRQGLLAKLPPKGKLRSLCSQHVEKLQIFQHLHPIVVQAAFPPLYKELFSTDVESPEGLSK
#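 Compounds are pin-transferred onto Drosophila Schneider cells expressing a copper-inducible Gal4–ROR gamma transactivation domain fusion. After 1 hr, copper sulfate is added to 700 uM final; luciferase is read 20 hr later.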
# DT40 TDP1 no CPT = qHTS for Inhibitors of human tyrosyl-DNA phosphodiesterase 1 (TDP1): qHTS in cells in absence of CPT | DT40 Tdp1-/- hTDP1 cells, no CPT, ATP luminescence, 48 h | Potency, µM (titrated, usually from 46.2 µM), inactives show top-dose activity change, negative = growth inhibition, hits mostly inhibitors | 15% of 420,000 active | AID 686978, 2013; further: nearly all actives have a fitted effect of over 55% in size
#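 Growth of hTDP1-complemented DT40 Tdp1-knockout cells is measured by ATP luminescence after at least 48 hr compound exposure at 37 °C, with DMSO substituting for the 20 nM CPT used in the parallel screen.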
# DT40 TDP1 CPT = qHTS for Inhibitors of human tyrosyl-DNA phosphodiesterase 1 (TDP1): qHTS in cells in presence of CPT. 12% of 420,000 active. chicken DT40 Tdp1-/-;hTDP1 cells + 20 nM CPT, ATP luminescence, 48 h. AID 686979, 2013. Potency, µM (titrated, usually from 46.2 µM), for inactives: at the highest dose activity change, negative = growth inhibition, hits mostly inhibitors; further: nearly all actives have a fitted effect of over 55% in size
#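 Cell growth measured by CellTiter-Glo luminescence after a minimum 48 h, 37 C compound exposure with 20 nM CPT in Tdp1-knockout DT40 cells stably expressing hTDP1, seeded 400/well; qHTS titration format.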
# TDP1 block = qHTS Assay for Inhibitors of Tyrosyl-DNA Phosphodiesterase (TDP1) | Potency, µM (doses to about 130 µM), for inactives: at the highest dose activity change, negative = inhibition, hits mostly inhibitors | 0.28% of 350,000 active | recombinant TDP1, AlphaScreen DNA substrate cleavage | AID 485290, 2010; further: nearly all actives have a fitted effect of over 40% in size
#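 Steps: enzyme plus compound, 15 min RT; add biotin/phosphotyrosine-FITC oligonucleotide (15 nM final), react 5 min; add donor/acceptor beads (10 ug/ml final), 10 min; read AlphaScreen. Tdp1 at 1 nM final.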
# VP16 counter = VP16 counterscreen qHTS for inhibitors of ROR gamma transcriptional activity | Drosophila S2 Gal4-VP16 UAS-luciferase, luminescence, 20 h | Potency, µM (top dose mostly 53.6 µM), for inactives: at the highest dose activity, negative = inhibition, actives largely listed as inhibitors | 3.5% of 310,000 active;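 further: Gal4-VP16 expression switched on by copper sulfate through the metallothionein promoter; nearly all actives have a fitted effect of over 50% in size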
# Starred values were filed as active, the others as inactive; ? = inconclusive; . = no result given; [ ] = dose if it differs, or a comment. The call rests on the fitted dose curve; in most records, active means well fitted curve in the direction sought with a large enough effect; inconclusive means small, poorly fitted or top-dose-only effect, or another doubt; inactive means no such curve, though single readings can be large; an effect the other way counts as inactive or inconclusive. On the % scale 0 is the no-effect control and ±100 the full control effect; potency means the concentration at half of the fitted maximal effect.
SMILES,RORg inh,DT40 TDP1 no CPT,DT40 TDP1 CPT,TDP1 block,VP16 counter
COc1ccc(C)cc1NC(=O)CCCN1C(=O)CCC1=O,-12%,7%,3%,-4%,1%
Nc1ccc(Sc2ccccc2CC(=O)O)cc1,3%,.,.,0%,-6%
O=C(Cn1ncc(Cl)c(Cl)c1=O)N1CCN(Cc2ccccc2)CC1,?,3.3µM*,3.3µM*,4%,-30%
COC(=O)C(C)N(C(=O)c1ccc(C(=O)c2ccccc2)cc1)c1c(C)cccc1C (stereo not drawn),15%,20µM*,13µM*,8%,0%
Cc1ccc[n+](-c2[nH]c(=O)sc2/C=N/N=C(\[O-])c2cccnc2)c1,6%,-3%,8%,50µM*,-4%
CN(C)c1ccc(/C=N/NC(=O)c2nnn(-c3nonc3N)c2COc2ccc(F)cc2)cc1,0%,-19%,8%,.,1%
CCCn1c(-c2ccc(OC)cc2)nc2nc3ccccc3nc21,33%,21µM*,23µM*,-4%,0%
Cc1ccc(-c2n[nH]c(=S)n2/N=C/c2c(C)[nH]n(-c3ccccc3)c2=O)cc1,10µM*,?,-1%,9%,-26%
COc1cc(NC(=O)C2CCN(S(=O)(=O)c3cccs3)CC2)cc(OC)c1,.,?,18µM*,.,.
Cc1cc(=O)n2c(C(=O)Nc3ccc(C)c(C)c3)c(C(=O)Nc3ccccc3)sc2n1,-25%,16µM*,?,5%,?
O=C1C=C(NCc2ccc(Cl)cc2)CC(c2ccco2)C1 (stereo not drawn),37%,?,23µM*,-8%,-2%
COCCCNC(=S)Nc1ccc(C)cc1,?,0%,7%,.,-19%
Cn1c(C=O)c(C#Cc2ccccc2)c2ccccc21,.,23µM*,?,20µM*,.
Cn1nc(C(=O)OCC(=O)c2ccc(Cl)cc2)c2ccccc2c1=O,.,6%,2%,0%,.
CCCCN(C)C(=O)c1nc2ccccn2c1CN(C)Cc1csc(C)n1,-7%,10%,4%,.,-4%
O=C(NCC(=O)N(Cc1cccs1)C(C(=O)NC1CCCC1)c1ccncc1)c1ccco1 (stereo not drawn),14%,-4%,9%,-2%,1%
CCOc1ccc(NC(=O)CCn2nc(C)c(S(=O)(=O)N3CCCCC3)c2C)cc1,7%,?,?,1%,3%
CCOc1ccc(S(=O)(=O)NCCC(=O)Nc2nnc(C)s2)cc1,39%,-3%,-4%,12%,-4%
CC(C)CNC(=O)CSc1ccc(S(=O)(=O)N(C)C2CCCCC2)cn1,.,?,-29%,0%,.
O=C(/C=C/c1ccccc1)N1CCN(CCN2C(=O)c3cccc4cccc(c34)C2=O)CC1,4%,7.3µM*,7.3µM*,5%,2%
Cc1cc(C(=O)COC(=O)CC2Sc3ccccc3NC2=O)c(C)n1-c1ccc2c(c1)OCO2 (stereo not drawn),32%,?,?,0%,-3%
COc1cc(NS(=O)(=O)c2ccc3c(c2)CC(C)N3C(=O)C2CCC2)cc(OC)c1OC (stereo not drawn),.,.,.,2%,.
Cc1ccc(C)n1-c1ccc(N2CCOCC2)c(Br)c1,-2%,15µM*,18µM*,5%,-8%
Cc1cc(C)cc(NC(=S)Nc2ccccn2)c1,1.1µM*,10µM*,13µM*,8%,4.5µM*
CN(C)c1ccc(-c2ccnc3c2CC(C)(C(=O)Nc2ccc4c(c2)OCO4)O3)cc1 (stereo not drawn),.,-3%,-20%,.,.
SMILES,RORg inh,DT40 TDP1 no CPT,DT40 TDP1 CPT,TDP1 block,VP16 counter
N#CCC(=N)N1CCN(c2ccccc2)CC1,21%,-30%,-16%,3%,?
CC(C)(C)c1cc(C(=O)NNc2cccc(Cl)c2)n(Cc2ccccc2)n1,?,?,?,5%,?
O=C(NCC(c1ccco1)N1CCc2ccccc21)C(=O)Nc1ccc(F)cc1F (stereo not drawn),.,3.3µM*,4.1µM*,.,.
CCCCN(CCCC)c1ccc(C=Nc2ccc(/C=C/c3ccnc4ccccc34)cc2)cc1C,.,10µM*,11µM*,.,.
Cc1nn(CC(=O)NN)c(C)c1Br,-18%,12%,7%,6%,7%
O=C1Cc2ccccc2C(=O)N1c1ccc(F)cc1Cl,9%,16µM*,?,2%,-21%
Cc1ccccc1NC(=O)c1cc2c(C)nc3ccccc3c2o1,1%,23µM*,?,0%,-10%
Cc1ccc(Nc2nc(CSc3nnnn3-c3ccccc3)cs2)cc1,?,18µM*,?,7%,-3%
CCCCCC[N+](C)(C)CCSSCC[N+](C)(C)CCCCCC,-1%,-5%,-7%,.,1%
CN1CC(=O)N(C)c2ncn(Cc3ccccc3)c2C1=O,4.5µM*,6%,-2%,-3%,-8%[0.365 µM]
COc1cccc(OCC(=O)N2CCC3(CC2)CC(=O)c2ccccc2O3)c1,.,?,?,-2%,.
CCc1nc(N[C@H](C(=O)O)C(C)C)c2oc3ccccc3c2n1,-5%,?,-9%,-3%,9%
COc1ccc(NC(=O)Cn2c(=O)n(Cc3ccc(C(=O)NCc4ccccc4Cl)cc3)c(=O)c3ccccc32)cc1OC,.,?,?,2%,.
CCCOc1nc2c(c(=O)n(C)c(=O)n2C)n1Cc1cccc2ccccc12,30%,6.5µM*,12µM*,2%,?
Cc1cccc(NS(=O)(=O)c2ccc3nc(-c4ccccc4)[nH]c3c2)c1C,0%[10 µM],16µM*,16µM*,-8%,-9%
CN(CC(=O)Nc1ccc(Cl)c(Cl)c1)C(=O)CNC(=O)Cc1ccccc1,.,13µM*,21µM*,1%,.
CCOC(=O)C1=C(CP(=O)(c2ccccc2)c2ccccc2)NC(=O)NC1c1ccc(OC)cc1 (stereo not drawn),20%,-14%,-15%,-3%,-4%
Cc1nc2ccccc2c2c1CC(C)S2 (stereo not drawn),?,-1%,-29%,2%,-4%
COc1cc(C(=O)Nc2ccc(C)cc2C(NCC(=O)NN)c2ccccc2)cc(OC)c1OC (stereo not drawn),21%,17%,-3%,.,18%
O=C1NC[C@H](CC2CCCCC2)N(CCc2cccc3ccccc23)C1=O,.,16µM*,?,.,.
Cc1cc(OC(C)C(=O)N2CCN(c3ccccc3)CC2)c2c(C)c(C)c(=O)oc2c1 (stereo not drawn),-15%,29µM*,?,3%,-3%
Cc1ccc2nc(NC(=O)c3ccc4c(c3)OCO4)sc2c1,7.9µM*,-22%,-13%,2%,?
CCOC(=O)C1=CN(Cc2ccco2)S(=O)(=O)N(CC)C1c1ccc(C(F)(F)F)cc1 (stereo not drawn),.,16µM*,23µM*,0%[56.1 µM],.
